Assay [1] is described as follows: small molecules captured by biotinylated probe aFSTL3 – biochemical, small-molecule microarray, fluorescence 635/667, stem cell growth factor project, primary screen (AID 1064).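 Also: measures binding of the biotinylated anti-FSTL3 antibody to printed compounds.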 The settings on record: higher = more signal.
Assay [2] can be described thus: binders from COS7 lysate, DM2A8 probe, primary screen, torsin A project, cell lysate, small-molecule microarray, fluorescence 635/667 (AID 1065). To be noted: higher = more signal, COS7 lysate expressing mutant human TOR1A.
A short description of assay [3]: small molecules captured by biotinylated probe aFGF2 – biochemical, small-molecule microarray, fluorescence 635/667, stem cell growth factor project, primary screen (AID 1067).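 Also: measures binding of biotinylated aFGF2 protein to printed compounds on slides; z-score merges feature fluorescence and signal-to-noise across triplicate slides.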 The settings on record: higher = more signal.
Assay [4] is described as follows: small molecules captured by biotinylated probe aFGF10 – biochemical, small-molecule microarray, fluorescence 635/667, stem cell growth factor project, primary screen (AID 1071).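 Also: score merges 667 nm spot intensity and signal to noise from triplicate slides.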 To be noted: higher = more signal.
Assay [5] has as its target Neurogenic locus notch homolog protein 2 (Homo sapiens) (UniProt Q04721). In words: small molecules binding Notch2 protein – biochemical, small-molecule microarray, 635 nm fluorescence, stem cell growth factors, primary screen (AID 1073). The settings on record: higher = more signal.
Assay [6] has as its target Pro-neuregulin-1, membrane-bound isoform (Homo sapiens) (UniProt Q02297). In words: small molecules binding neuregulin-1 protein – biochemical, small-molecule microarray, fluorescence 635/667, psychiatric disease protein project, primary screen (AID 1075).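 Also: score combines 667 nm spot fluorescence with signal to noise.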 To be noted: NRG1 binding, 635 nm fluorescence, higher = more signal.
The test system of assay [7] is Neuregulin-1 EGF-like domain. As to the kind of experiment: small molecules binding NRG1 EGF domain – biochemical, small-molecule microarray, 635 nm fluorescence, primary screen (AID 1081).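 Also: binding of the protein to compounds printed on small-molecule microarray slides.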 The settings on record: higher = more signal.
Assay [8] in a line: FRG1 expression reporter modulators in myotubes – cell-based, C2C12 myotubes, firefly/Renilla luciferase, luminescence, FRG1 inhibition for FSHD, primary screen (AID 1084). The settings on record: FRG1 promoter luciferase, higher = more signal, called active from +8 up or from −8 down.
Assay [9] can be described thus: small molecules captured by biotinylated probe aFST – biochemical, small-molecule microarray, fluorescence 635/667, stem cell growth factor project, primary screen (AID 1086).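 Also: score merges 667 nm fluorescence with signal-to-noise of each printed compound spot.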 To be noted: higher = more signal.
Assay [10] in a line: binders of probe aHhip on microarray, primary screen, stem cell growth factor project, biochemical, small-molecule microarray, fluorescence 635/667 (AID 1087).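 Also: score merges spot fluorescence at 667nm with spot signal to noise ratio.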 To be noted: higher = more signal.
The test system of assay [11] is PRMT1 (protein arginine N-methyltransferase 1). As to the kind of experiment: small molecules binding arginine methyltransferase PRMT1 – biochemical, small-molecule microarray, 635 nm fluorescence, primary screen (AID 1088).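 Also: binding of Prmt1 protein to compounds spotted on small-molecule microarray slides.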 The settings on record: higher = more signal.
Assay [12] in a line: growth effects on S. cerevisiae YJM789 – YJM789 clinical isolate, OD600, 24 h, basal, primary screen (AID 1089).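 Also: growth of clinical yeast isolate S. cerevisiae YJM 789 seeded 1000 cells per well; test concentration not given here.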 The settings on record: higher = more signal, called active from +8 up or from −8 down.
The nature of assay [13]: S. pombe growth modifiers, basal conditions – strain 972, OD600, 24 h, no modulator, primary screen (AID 1090).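 Also: basal condition with compound alone and no growth modifier present; test concentration not given here.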 The settings on record: S. pombe 972 growth, higher = more signal, called active from +8 up or from −8 down.
Assay [14] in a line: budding yeast growth modifiers under rapamycin – strain BY4716, OD600, 96 h, primary screen (AID 1091). Also: test concentration not given here. To be noted: S. cerevisiae BY4716 + rapamycin, higher = more signal, called active from +8 up or from −8 down.
Assay [15] deals with Torsin-1A-interacting protein 2 (Homo sapiens) (UniProt Q8NFQ8). As to the kind of experiment: small molecules binding lysate-expressed LULL1 – cell lysate, human LULL1 lysate, 635/667 nm fluorescence, primary screen (AID 1092).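 Also: probe is lysate of COS7 cells overexpressing human LULL1; score merges per-feature 667 nm fluorescence with signal-to-noise.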 To be noted: small-molecule microarray, hLULL1 lysate binding, 635 nm fluorescence; higher = more signal.
Sequence of Torsin-1A-interacting protein 2 (Homo sapiens) (Q8NFQ8 whole entry, looked up): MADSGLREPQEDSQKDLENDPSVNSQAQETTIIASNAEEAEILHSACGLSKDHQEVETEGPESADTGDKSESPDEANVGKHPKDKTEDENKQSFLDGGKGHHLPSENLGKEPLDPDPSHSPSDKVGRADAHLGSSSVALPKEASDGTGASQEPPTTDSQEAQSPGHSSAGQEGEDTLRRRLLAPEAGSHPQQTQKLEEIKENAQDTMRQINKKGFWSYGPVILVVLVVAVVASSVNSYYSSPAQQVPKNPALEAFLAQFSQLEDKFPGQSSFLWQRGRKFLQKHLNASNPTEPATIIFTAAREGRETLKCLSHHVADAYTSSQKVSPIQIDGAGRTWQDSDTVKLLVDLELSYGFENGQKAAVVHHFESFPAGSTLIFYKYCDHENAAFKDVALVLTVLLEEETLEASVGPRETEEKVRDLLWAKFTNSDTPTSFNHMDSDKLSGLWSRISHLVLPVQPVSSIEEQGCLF
Assay [16] is described as follows: optical density change of DRC41 E. coli – strain DRC41, OD650, 24 h, E. coli filamentation project, primary screen (AID 1093).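 Also: MC1000 strain lacking acrAB efflux and sulA so SOS filamentation is blocked; test concentration not given here.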 The settings on record: E. coli DRC41 growth, higher = more signal, called active from +8 up or from −8 down.
Assay [17] in a line: probe aLefty2 binding to arrayed compounds – biochemical, biotinylated probe, 635/667 nm fluorescence, primary screen (AID 1094).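 Also: score merges spot fluorescence near 667 nm with spot signal-to-noise ratio.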 The settings on record: small-molecule microarray, higher = more signal.
Assay [18] has as its system Noggin (protein binding on small-molecule microarray). As to the kind of experiment: small molecules binding Noggin protein – biochemical, 635/667 nm fluorescence, primary screen (AID 1095).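 Also: score merges 667 nm feature fluorescence with signal to noise over triplicate slides.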 The settings on record: 635 nm fluorescence, higher = more signal.
In assay [19] the target is Neurogenic locus notch homolog protein 3 (Homo sapiens) (UniProt Q9UM47). In words: small molecules binding NOTCH3 protein – biochemical, 635/667 nm fluorescence, primary screen (AID 1096). The settings on record: small-molecule microarray, 635 nm fluorescence, higher = more signal.
Sequence of Neurogenic locus notch homolog protein 3 (Homo sapiens) (Q9UM47 whole entry, looked up): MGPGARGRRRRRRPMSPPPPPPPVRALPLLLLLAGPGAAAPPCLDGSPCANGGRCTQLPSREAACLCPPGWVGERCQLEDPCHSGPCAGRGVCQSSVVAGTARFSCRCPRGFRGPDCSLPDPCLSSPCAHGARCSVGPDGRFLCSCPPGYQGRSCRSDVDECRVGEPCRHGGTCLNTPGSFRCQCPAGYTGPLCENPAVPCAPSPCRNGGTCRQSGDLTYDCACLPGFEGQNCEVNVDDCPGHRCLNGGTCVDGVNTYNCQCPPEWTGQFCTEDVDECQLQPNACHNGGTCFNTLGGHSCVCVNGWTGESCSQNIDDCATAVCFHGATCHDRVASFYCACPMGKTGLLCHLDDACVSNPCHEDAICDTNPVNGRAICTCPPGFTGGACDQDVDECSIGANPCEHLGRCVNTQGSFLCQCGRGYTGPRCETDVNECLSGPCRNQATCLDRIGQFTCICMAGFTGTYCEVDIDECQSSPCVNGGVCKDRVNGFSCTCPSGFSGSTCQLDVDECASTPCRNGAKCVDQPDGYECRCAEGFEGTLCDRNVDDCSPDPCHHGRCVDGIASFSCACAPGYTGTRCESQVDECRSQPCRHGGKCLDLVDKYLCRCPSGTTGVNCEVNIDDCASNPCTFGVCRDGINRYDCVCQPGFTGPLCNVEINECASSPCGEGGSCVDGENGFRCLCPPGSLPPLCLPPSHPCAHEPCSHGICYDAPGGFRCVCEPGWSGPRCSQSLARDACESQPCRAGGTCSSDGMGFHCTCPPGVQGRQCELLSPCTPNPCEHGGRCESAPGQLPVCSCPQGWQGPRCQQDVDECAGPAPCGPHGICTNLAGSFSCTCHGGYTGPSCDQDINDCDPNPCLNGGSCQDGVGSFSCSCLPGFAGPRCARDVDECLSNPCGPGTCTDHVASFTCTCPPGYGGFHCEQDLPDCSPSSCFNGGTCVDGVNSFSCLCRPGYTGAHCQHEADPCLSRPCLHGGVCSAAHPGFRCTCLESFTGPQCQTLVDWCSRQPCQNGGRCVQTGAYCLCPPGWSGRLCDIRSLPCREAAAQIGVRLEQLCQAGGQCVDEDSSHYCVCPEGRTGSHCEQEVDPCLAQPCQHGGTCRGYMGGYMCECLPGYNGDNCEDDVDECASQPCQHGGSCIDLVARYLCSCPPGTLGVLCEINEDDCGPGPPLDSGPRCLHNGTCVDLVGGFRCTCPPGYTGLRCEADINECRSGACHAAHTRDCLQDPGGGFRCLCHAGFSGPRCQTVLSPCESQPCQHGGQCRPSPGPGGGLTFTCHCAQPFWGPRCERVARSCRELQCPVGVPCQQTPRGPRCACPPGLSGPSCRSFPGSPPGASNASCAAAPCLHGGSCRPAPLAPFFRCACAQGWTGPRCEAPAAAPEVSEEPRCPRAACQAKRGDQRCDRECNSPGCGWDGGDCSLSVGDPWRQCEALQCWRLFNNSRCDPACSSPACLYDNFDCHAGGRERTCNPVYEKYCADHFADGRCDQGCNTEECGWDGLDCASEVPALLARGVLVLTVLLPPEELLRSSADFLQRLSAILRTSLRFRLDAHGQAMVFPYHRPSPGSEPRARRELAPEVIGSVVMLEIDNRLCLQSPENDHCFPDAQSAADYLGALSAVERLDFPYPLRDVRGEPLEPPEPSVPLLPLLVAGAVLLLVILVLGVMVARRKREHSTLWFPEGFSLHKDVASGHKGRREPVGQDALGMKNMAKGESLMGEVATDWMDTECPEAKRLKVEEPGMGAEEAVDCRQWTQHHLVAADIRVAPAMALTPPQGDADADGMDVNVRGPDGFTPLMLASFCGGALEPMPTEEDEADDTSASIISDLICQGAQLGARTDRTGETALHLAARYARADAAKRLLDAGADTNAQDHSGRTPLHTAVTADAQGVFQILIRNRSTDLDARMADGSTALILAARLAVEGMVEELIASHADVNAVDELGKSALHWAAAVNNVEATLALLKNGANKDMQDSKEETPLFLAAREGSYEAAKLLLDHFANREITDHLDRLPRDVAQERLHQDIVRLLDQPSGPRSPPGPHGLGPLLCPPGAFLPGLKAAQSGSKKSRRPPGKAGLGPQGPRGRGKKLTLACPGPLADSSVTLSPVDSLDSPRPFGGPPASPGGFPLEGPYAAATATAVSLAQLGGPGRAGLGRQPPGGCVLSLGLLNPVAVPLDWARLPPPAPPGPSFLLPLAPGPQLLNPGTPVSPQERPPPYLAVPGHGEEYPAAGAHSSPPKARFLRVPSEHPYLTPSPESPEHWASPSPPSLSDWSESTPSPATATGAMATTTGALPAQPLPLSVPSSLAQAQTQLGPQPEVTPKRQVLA
Assay [20] is described as follows: probe aEGFR binding to arrayed compounds – biochemical, biotinylated probe, 635/667 nm fluorescence, primary screen (AID 1097).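 Also: probe is a biotinylated anti-EGFR antibody binding compounds printed on slides; score combines fluorescence near 667 nm and signal to noise of each spot.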 The settings on record: small-molecule microarray, higher = more signal.

Calls of active or inactive are those of the source.

Sequence of Pro-neuregulin-1, membrane-bound isoform (Homo sapiens) (Q02297 whole entry, looked up, the tested form may be a part, canonical isoform): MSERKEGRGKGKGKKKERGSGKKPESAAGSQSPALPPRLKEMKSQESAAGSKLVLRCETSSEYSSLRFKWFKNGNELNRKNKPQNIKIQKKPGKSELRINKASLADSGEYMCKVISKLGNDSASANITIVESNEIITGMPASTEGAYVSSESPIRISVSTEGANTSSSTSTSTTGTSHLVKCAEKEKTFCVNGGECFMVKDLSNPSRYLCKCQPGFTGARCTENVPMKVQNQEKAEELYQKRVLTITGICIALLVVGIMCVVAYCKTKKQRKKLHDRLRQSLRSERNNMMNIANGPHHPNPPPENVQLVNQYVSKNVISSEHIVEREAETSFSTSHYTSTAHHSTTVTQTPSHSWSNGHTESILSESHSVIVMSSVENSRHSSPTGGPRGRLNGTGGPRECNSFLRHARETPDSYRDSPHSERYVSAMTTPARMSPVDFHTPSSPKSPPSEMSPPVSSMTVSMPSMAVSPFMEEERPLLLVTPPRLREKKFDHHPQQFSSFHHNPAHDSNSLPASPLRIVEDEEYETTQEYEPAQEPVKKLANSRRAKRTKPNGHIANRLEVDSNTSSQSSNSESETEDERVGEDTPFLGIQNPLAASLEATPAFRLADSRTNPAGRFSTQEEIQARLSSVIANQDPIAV

As for `CCCNC(=O)OC[C@H]1O[C@H](CCON=C(C)CCN2CCc3nc(CC)c(CC)cc3C2)C=C[C@@H]1Oc1ccc(OC)cc1`, the composite z-score in assay [1] was -0.343; in assay [2], 1.59; in [3], -0.129; in assay [4], -0.0187; in assay [5] it was 0.0329; in assay [6] it was 0.51. Moreover, the composite z-score was 0.428 in assay [7]; -0.0665 in [9]; 0.5 in [10]; 0.285 in [11]; 0.73 in [15]; -0.0539 in [17]. Moreover, the values for the composite z-score in assay [18], in assay [19] and in assay [20] were 0.559, -0.286 and -0.0381, respectively. In addition, the z-score in [8] was 0.31 (inactive); in assay [12], -0.348 (inactive); in assay [13], -2.36 (inactive); in assay [14] it was 0.156 (inactive); in [16], 0.004 (inactive).
`C=CC[C@@H]1C=C[C@H](ON=C2[C@H]3CCn4c(=O)n(-c5ccccc5)c(=O)n4[C@H]3[C@H](O)[C@@H]3O[C@H]23)[C@@H](CO)O1`: the composite z-score in assay [1] is -0.356; in assay [2], 0.189; in [3], -0.065; in assay [4], 0.274; in assay [5], 0.502; in [6], 0.19. Further, the composite z-score is 0.0586 in assay [7]; 0.0716 in [9]; 0.104 in [10]; -0.41 in assay [11]; -0.114 in [15]; -0.257 in assay [17]. The composite z-score was 0.308 in assay [18], -0.0701 in assay [19] and 0.0434 in assay [20]. Also, the z-score in [8] was -0.299 (inactive); in assay [12] it was 0.552 (inactive); in [13], 0.383 (inactive); in assay [14], 1.04 (inactive); in assay [16], 0.607 (inactive).
On to `CCCCc1nc2c(c3c1C[C@H](C)OC3)CN(CCOc1ccccc1)CC2`, for which the composite z-score in [1] was -0.43; in assay [2], 0.575; in assay [3] it was -0.149; in assay [4] it was 0.414; in [5], 0.882; in [6] it was 0.363. The composite z-score in assay [7] was 0.881; in assay [9] it was 0.192; in assay [10], 0.213; in assay [11] it was 1.44; in [15], 1.62; in assay [17] it was -0.005. Moreover, the values for the composite z-score in [18], in assay [19] and in [20] were 0.339, 0.732 and 0.219, respectively. For the same compound, the z-score is -1.55 (inactive) in assay [8]; -2.26 (inactive) in assay [12]; -4.02 (inactive) in assay [13]; 0.574 (inactive) in [14]; 0.976 (inactive) in [16].
Regarding `CCN1C(=O)[C@H]2[C@H]3[C@H](O)[C@H](O)CC(=O)[C@H]3CC[C@H]2C1=O`, the composite z-score in assay [1] was -0.652; in assay [2] it was 0.481; in assay [3], -0.0566; in [4], 0.39; in [5] it was 0.132; in [6] it was 0.298. The composite z-score in [7] is 0.81; in [9], 0.0722; in assay [10], 0.0373; in [11], 0.288; in [15], 0.718; in [17] it was -0.228. Also, the composite z-score is 0.675 in assay [18], 0.386 in assay [19] and -0.0989 in assay [20]. The z-score in assay [8] was 0.276 (inactive); in [12], -0.955 (inactive); in assay [13] it was -0.38 (inactive); in [14] it was -0.18 (inactive); in [16] it was 0.759 (inactive).
As for `CCOC(=O)NN=C1C[C@@H](O)[C@@H](O)[C@@H]2[C@@H]3C(=O)N(Cc4ccccc4)C(=O)[C@@H]3CC[C@H]12`, the composite z-score was -0.276 in assay [1]; 0.695 in [2]; -0.124 in assay [3]; 0.164 in assay [4]; 0.287 in [5]; -0.0283 in assay [6]. Besides, the composite z-score in [7] was -0.699; in [9], 0.0387; in [10], -0.223; in assay [11], -0.278; in [15], -0.308; in assay [17] it was -0.138. In addition, the composite z-score in assay [18] was 0.0448; in assay [19], -0.0518; in assay [20] it was -0.0387. In addition, the z-score was 1.08 (inactive) in [8]; -0.907 (inactive) in [12]; -0.524 (inactive) in [13]; -1.33 (inactive) in [14]; -0.127 (inactive) in assay [16].

These data come from PubChem BioAssay.
